{
  "source": "PubChem BioAssay (NCATS)",
  "note": "Records with an inconclusive call do not appear. A number with no mark means an inactive call. Active and inactive are the calls of the source. Calls follow the shape of the dose curve; as a rule, active = well fitted cell-killing curve with a large enough effect; inconclusive = small, poorly fitted or top-dose-only effect; inactive = no such curve, though single readings can be large or run the other way. Potency is read from the fitted curve at half-maximal effect.",
  "data": [
    {"assay": "qHTS of pediatric cancer cell lines to identify multiple opportunities for drug repurposing: Primary screen for SJ-GBM2 cells (AID 1347091);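 as to activity change, negative = cytotoxic: plate controls were DMSO neutral control for no effect and bortezomib for full effect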", "conditions": "SJ-GBM2 viability, CellTiter-Glo luminescence, 48 h; series mostly up to 46 µM; activity change, negative = cytotoxic: at the top concentration", "method_in_brief": "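Cell viability, CellTiter-Glo luminescence; 500-1,000 cells/well, 8- or 11-point titration, 48 h compound exposure at 37 degrees C, 5% CO2. Controls: DMSO neutral, bortezomib 2.3 µM final as positive.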", "values": [
      {"smiles": "COc1ccc(CC2c3cc(OC)c(OC)cc3CC[N+]2(C)CCC(=O)OCCCCCOC(=O)CC[N+]2(C)CCc3cc(OC)c(OC)cc3C2Cc2ccc(OC)c(OC)c2)cc1OC", "note": "(stereo not drawn)", "activity change, negative = cytotoxic": "27.6% [at 9.22 µM]"},
      {"smiles": "Cc1ccc2nc(NC(=O)CSc3nc4c(c(=O)n3-c3ccccc3)SCC4)sc2c1", "Potency": "14.8 µM (active)"},
      {"smiles": "O=C(O)c1ccc2c(c1)nc(Nc1cccc(Cl)c1)c1ccncc12", "Potency": "7.43 µM (active)"},
      {"smiles": "CC(C)(O)CCc1ccc(OCc2cc(-c3cccc(OC(F)F)c3)c3ncccc3c2)cc1", "activity change, negative = cytotoxic": "16.1%"},
      {"smiles": "Cc1cn(-c2cc(NC(=O)c3ccc(C)c(Nc4nccc(-c5cccnc5)n4)c3)cc(C(F)(F)F)c2)cn1", "Potency": "18.7 µM (active)"},
      {"smiles": "COC(=O)c1ccc2c(C(=Nc3ccc(N(C)C(=O)CN4CCN(C)CC4)cc3)c3ccccc3)c(O)[nH]c2c1", "Potency": "16.6 µM (active)"},
      {"smiles": "C1=CCOCc2cc(ccc2OCCN2CCCC2)Nc2nccc(n2)-c2cccc(c2)OCC1", "Potency": "3.72 µM (active)"},
      {"smiles": "C=C1C(=CC=C2CCCC3(C)[C@@H]([C@H](C)C=CC=CC(O)(CC)CC)CC[C@@H]23)C[C@@H](O)C[C@@H]1O", "note": "(stereo partly drawn)", "Potency": "20.9 µM (active)"},
      {"smiles": "CCOc1cc2ncc(C#N)c(Nc3ccc(F)c(Cl)c3)c2cc1NC(=O)C=CCN(C)C", "Potency": "0.935 µM (active)"},
      {"smiles": "CC(C)(C)c1cc(C(C)(C)C)c(NC(=O)c2c[nH]c3ccccc3c2=O)cc1O", "activity change, negative = cytotoxic": "11.9%"},
      {"smiles": "CCS(=O)(=O)c1cccc(-c2cc(C(=O)NC3CCN(C)CC3)c(C)c3[nH]c4ncc(C)cc4c23)c1", "Potency": "0.526 µM (active)"},
      {"smiles": "C#Cc1cccc(Nc2ncnc3cc(OC)c(OCCCCCCC(=O)NO)cc23)c1", "Potency": "0.118 µM (active)"},
      {"smiles": "CC(C)c1ccc(Cn2ccc3c4c(N)nc(NC5CC5)nc4ccc32)cc1", "Potency": "3.72 µM (active)"},
      {"smiles": "Cc1ccc(S(=O)(=O)Nc2cc(Cl)ccc2C(=O)Nc2nc(-c3ccccc3)cs2)cc1", "Potency": "7.43 µM (active)"},
      {"smiles": "COc1ccc(CC2SC(=O)NC2=O)cc1C(=O)NCc1ccc(C(F)(F)F)cc1", "note": "(stereo not drawn)", "activity change, negative = cytotoxic": "9.54%"},
      {"smiles": "CC[C@@]1(O)C(=O)OCc2c1cc1n(c2=O)Cc2cc3cc(O)ccc3nc2-1", "Potency": "0.0235 µM (active)"},
      {"smiles": "C=CC(=O)Nc1cc2c(Nc3ccc(F)c(Cl)c3)ncnc2cc1C#CC(C)(C)N1CCN(C)CC1", "Potency": "2.96 µM (active)"},
      {"smiles": "Cc1cc(N2CCOCC2)cc2[nH]c(-c3c(NC[C@@H](O)c4cccc(Cl)c4)cc[nH]c3=O)nc12", "Potency": "16.6 µM (active)"},
      {"smiles": "COc1ccc(C(=O)CC2(O)C(=O)Nc3c(Cl)ccc(Cl)c32)cc1", "note": "(stereo not drawn)", "Potency": "1.18 µM (active)"},
      {"smiles": "O=C(C=Cc1cccc(S(=O)(=O)Nc2ccccc2)c1)NO", "Potency": "2.15 µM (active)"},
      {"smiles": "CC[C@H](CO)Nc1nc(NCc2ccccc2)c2ncn(C(C)C)c2n1", "Potency": "16.6 µM (active)"},
      {"smiles": "CNC(=O)c1cc(Oc2ccc(NC(=O)Nc3cc(C(C)(C)C)nn3-c3ccc4ncccc4c3)c(F)c2)ccn1", "Potency": "1.32 µM (active)"}
    ]},
    {"assay": "qHTS of pediatric cancer cell lines to identify multiple opportunities for drug repurposing: Primary screen for A673 cells (AID 1347092); also: nearly all actives have a fitted effect of over 45% in size; as to activity change, negative = cytotoxic: % is scaled to controls: 0 for no effect and ±100 for the full control effect", "conditions": "A673 Ewing sarcoma viability, CellTiter-Glo ATP luminescence, 48 h; series mostly up to 46 µM; activity change, negative = cytotoxic: at the top concentration", "method_in_brief": "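A673 cells (500-1,000 cells/well in growth media) were pre-incubated 5 h at 37 degrees C, then exposed to compounds for 48 h. Viability was read as CellTiter-Glo luminescence; concentration-response curves came directly from the primary screen.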", "units": {"activity change, negative = cytotoxic": "%"}, "values": [
      {"smiles": "CCc1cc2c(cc1N1CCC(N3CCOCC3)CC1)C(C)(C)c1[nH]c3cc(C#N)ccc3c1C2=O", "activity change, negative = cytotoxic": -56.9},
      {"smiles": "CN1CCN(c2ccc3nc(-c4c(N)c5c(F)cccc5[nH]c4=O)[nH]c3c2)CC1", "Potency": "14.8 µM (active)"},
      {"smiles": "Clc1cccc(-c2nnnn2Cc2cccnc2)c1Cl", "activity change, negative = cytotoxic": -11.5},
      {"smiles": "COc1cc(C)c(Sc2cnc(NC(=O)c3ccc(CNC(C)C(C)C)cc3)s2)cc1C(=O)N1CCN(C(C)=O)CC1", "note": "(stereo not drawn)", "Potency": "9.35 µM (active)"},
      {"smiles": "CN1CCN(Cc2ccc(NC(=O)Nc3ccc(Oc4cc(NC(=O)C5CC5)ncn4)cc3)cc2C(F)(F)F)CC1", "Potency": "0.148 µM (active)"},
      {"smiles": "CC(C)c1ccccc1Cc1cc(C(=O)Nc2ccc(S(=O)(=O)c3ccccc3C(C)(C)C)cc2)c(O)c(O)c1O", "Potency": "18.7 µM (active)"},
      {"smiles": "O=C(c1cncc(Br)c1)N1CCC(N2CCCC2)CC1", "activity change, negative = cytotoxic": -7.02},
      {"smiles": "CNC(=O)c1ccccc1Nc1nc(Nc2ccc(N3CCOCC3)cc2OC)ncc1Cl", "Potency": "1.87 µM (active)"},
      {"smiles": "Nc1nc(NCCNc2ncc(-n3ccnc3)c(-c3ccc(Cl)cc3Cl)n2)ccc1[N+](=O)[O-]", "Potency": "9.35 µM (active)"},
      {"smiles": "Cc1ccc2nc(NC(=O)CSc3nc4c(c(=O)n3-c3ccccc3)SCC4)sc2c1", "Potency": "14.8 µM (active)"},
      {"smiles": "O=C(O)c1ccc2c(c1)nc(Nc1cccc(Cl)c1)c1ccncc12", "Potency": "4.69 µM (active)"},
      {"smiles": "CC(C)(O)CCc1ccc(OCc2cc(-c3cccc(OC(F)F)c3)c3ncccc3c2)cc1", "activity change, negative = cytotoxic": -18.8},
      {"smiles": "COC(=O)c1ccc2c(C(=Nc3ccc(N(C)C(=O)CN4CCN(C)CC4)cc3)c3ccccc3)c(O)[nH]c2c1", "Potency": "0.296 µM (active)"},
      {"smiles": "C1=CCOCc2cc(ccc2OCCN2CCCC2)Nc2nccc(n2)-c2cccc(c2)OCC1", "Potency": "2.35 µM (active)"},
      {"smiles": "C=C1C(=CC=C2CCCC3(C)[C@@H]([C@H](C)C=CC=CC(O)(CC)CC)CC[C@@H]23)C[C@@H](O)C[C@@H]1O", "note": "(stereo partly drawn)", "Potency": "18.7 µM (active)"},
      {"smiles": "CCOc1cc2ncc(C#N)c(Nc3ccc(F)c(Cl)c3)c2cc1NC(=O)C=CCN(C)C", "Potency": "0.0296 µM (active)"},
      {"smiles": "CC(C)(C)c1cc(C(C)(C)C)c(NC(=O)c2c[nH]c3ccccc3c2=O)cc1O", "activity change, negative = cytotoxic": 0.598},
      {"smiles": "CCS(=O)(=O)c1cccc(-c2cc(C(=O)NC3CCN(C)CC3)c(C)c3[nH]c4ncc(C)cc4c23)c1", "Potency": "0.743 µM (active)"},
      {"smiles": "C#Cc1cccc(Nc2ncnc3cc(OC)c(OCCCCCCC(=O)NO)cc23)c1", "Potency": "0.0093 µM (active)"},
      {"smiles": "COc1ccc(CC2SC(=O)NC2=O)cc1C(=O)NCc1ccc(C(F)(F)F)cc1", "note": "(stereo not drawn)", "activity change, negative = cytotoxic": -17.2},
      {"smiles": "C=CC(=O)Nc1cc2c(Nc3ccc(F)c(Cl)c3)ncnc2cc1C#CC(C)(C)N1CCN(C)CC1", "Potency": "1.48 µM (active)"},
      {"smiles": "Cc1cc(N2CCOCC2)cc2[nH]c(-c3c(NC[C@@H](O)c4cccc(Cl)c4)cc[nH]c3=O)nc12", "Potency": "0.296 µM (active)"},
      {"smiles": "COc1ccc(C(=O)CC2(O)C(=O)Nc3c(Cl)ccc(Cl)c32)cc1", "note": "(stereo not drawn)", "Potency": "2.35 µM (active)"},
      {"smiles": "O=C(C=Cc1cccc(S(=O)(=O)Nc2ccccc2)c1)NO", "Potency": "4.29 µM (active)"},
      {"smiles": "CC[C@H](CO)Nc1nc(NCc2ccccc2)c2ncn(C(C)C)c2n1", "Potency": "18.7 µM (active)"},
      {"smiles": "CNC(=O)c1cc(Oc2ccc(NC(=O)Nc3cc(C(C)(C)C)nn3-c3ccc4ncccc4c3)c(F)c2)ccn1", "Potency": "5.9 µM (active)"}
    ]}
  ]
}
